In the library only some 1.4% were active in any assay of this set; here they are far more common.
rTrxR1 inhibitor: inhibitors of rat thioredoxin reductase 1. recombinant rTrxR1, NADPH fluorescence consumption, selenite substrate. actives 1% (n = 390,000). Potency, µM (series often up to 114 µM), inactives show top-dose activity change, negative = inhibition, most hits filed as inhibitors. O89049. AID 588453; further: potency means the concentration at half of the fitted maximal effect; nearly all actives have a fitted effect of over 65% in size
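Rat TrxR1 (90 nM in the dispensed reagent) was pre-reduced with 400 uM NADPH for 5 min at room temperature, then incubated with compound for 15 min. After 400 uM selenite was added, NADPH fluorescence (Ex 340/Em 450 nm) was followed for 8 min.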
LDHA block: LDHA (human) enzyme inhibition | purified LDHA, NADH/diaphorase-resazurin fluorescence; active compounds read low | activity change, % (values are at about 110 or 230 µM) | actives 0.15% (n = 480,000) | AID 1347041; in the data active means activity change below about -30%; inconclusive means mostly about -25% to -30%;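 further: plate controls were DMSO wells for no effect and wells without enzyme for full effect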
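Human LDH5 at 2 nM final in Tris HCl pH 7.4 with 0.06 mM NADH and 0.2 mM pyruvate, reacted 5 minutes at room temperature. Remaining NADH coupled via diaphorase/resazurin; resorufin fluorescence read at 0 and 20 minutes, normalized to enzyme-free and DMSO wells.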
IDH1 R132H inh: inhibitors of human mutant IDH1 R132H | IDH1-R132H enzyme, NADPH consumption, diaphorase/resazurin fluorescence | Potency, µM (titrated, usually from 76.6 µM), for inactives: at the highest dose activity change, negative = inhibition, usual class: inhibitors | O75874 | actives 0.093% (n = 390,000); further: potency means the concentration at half of the fitted maximal effect; nearly all actives have a fitted effect of over 65% in size
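IDH1-R132H (0.5 ug/mL) preincubated 30 min with compound, then NADPH (0.016 mM) and alpha-KG (2 mM) added; 80 min at RT, pH 7.5. Remaining NADPH coupled via diaphorase/resazurin to fluorescence (540/590 nm); concentration-response curves normalized to no-enzyme control.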
PKM2 activator: PKM2 (human) enzyme activation | P14618 | purified PKM2, Kinase-Glo ATP luminescence, activation; response scale: 0% is enzyme alone, no compound | Potency, µM (series often up to 57.5 µM), for the others: at the highest dose activation, actives largely listed as activators | actives 0.34% (n = 260,000) | AID 1631; further: potency means the concentration at half of the fitted maximal effect; nearly all actives have a fitted effect of over 55% in size
Target sequence (P14618 whole entry, looked up): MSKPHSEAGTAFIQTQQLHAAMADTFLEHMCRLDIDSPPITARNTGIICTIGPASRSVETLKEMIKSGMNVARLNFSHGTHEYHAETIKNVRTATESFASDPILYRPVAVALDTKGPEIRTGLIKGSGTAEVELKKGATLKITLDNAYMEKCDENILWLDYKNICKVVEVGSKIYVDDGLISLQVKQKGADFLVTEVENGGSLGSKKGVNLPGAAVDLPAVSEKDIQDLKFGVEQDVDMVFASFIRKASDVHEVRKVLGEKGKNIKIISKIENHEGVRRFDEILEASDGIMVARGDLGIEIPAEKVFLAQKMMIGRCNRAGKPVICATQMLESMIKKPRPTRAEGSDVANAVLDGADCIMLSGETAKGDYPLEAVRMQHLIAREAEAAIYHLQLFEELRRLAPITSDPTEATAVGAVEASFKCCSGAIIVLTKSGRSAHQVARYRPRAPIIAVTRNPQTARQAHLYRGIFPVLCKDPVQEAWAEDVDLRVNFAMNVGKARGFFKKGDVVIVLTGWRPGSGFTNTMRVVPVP
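hPK-M2, >95% pure; 0.1 mM ADP / 0.5 mM PEP final; imidazole pH7.2 buffer w/ 7 mM MgCl2, 50 mM KCl; 1 h RT; Kinase-Glo lum. Intermediate enzyme activity for dual inhibitor/activator qHTS.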
GLS inhibitor: inhibitors of human glutaminase (GLS); O94925; GLS enzymatic activity, qHTS titration; Potency, µM (series often up to 45.5 µM), inactives show top-dose activity change, negative = inhibition, hits mostly inhibitors; actives 0.21% (n = 410,000); further: potency means the concentration at half of the fitted maximal effect
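Enzyme dispensed in phosphate buffer (45 mM, pH 8.2, 0.02% Tween-20), compounds pinned in, then 1 mM L-glutamine solution and the glutamate oxidase–HRP–Amplex Red mix added; fluorescence read immediately and again after 30 min at room temperature.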
TrxR1 substrate: substrates of rat thioredoxin reductase 1; actives 0.01% (n = 390,000); purified TrxR1 substrate turnover, NADPH consumption readout; AID 588456; Potency, µM (doses to about 114 µM), inactives show at the highest dose activity change, negative = substrate turnover; further: potency means the concentration at half of the fitted maximal effect; nearly all actives have a fitted effect of over 50% in size
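Rat TrxR1, dispensed at 90 nM, was prereduced with 400 uM NADPH (final) for 5 min at ~22 deg C, then incubated with compound 15 min before 400 uM selenite. A first-read NADPH fluorescence drop versus no-compound background flagged substrates.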
* hit, by the source's call; ? = inconclusive; / = not tested or not shown; [ ] = remark or other dose. Unless noted, the call rests on the fitted dose curve; in most records, active means well fitted curve in the direction sought with a large enough effect; inconclusive means small, poorly fitted or top-dose-only effect, or another doubt; inactive means no such curve, though single readings can be large; an effect the other way counts as inactive or inconclusive. Unless noted, on the % scale 0 is the no-effect control and ±100 the full control effect.

SMILES	rTrxR1 inhibitor	LDHA block	IDH1 R132H inh	PKM2 activator	GLS inhibitor	TrxR1 substrate
CCOC(=O)c1c(-c2ccc(C)o2)csc1NC(=O)CSc1ncn[nH]1	39.8µM*	11.2	7.4%	?	1.4%	-5.0%
O=C(CCc1ccccc1)NC1(C(F)(F)F)C(=O)Nc2c1c(=O)[nH]c(=O)n2Cc1ccccc1 (stereo not given)	/	-35.0*	/	/	/	/
O=C(N/N=C/C(Cl)=C/c1ccc([N+](=O)[O-])cc1)C(=O)Nc1cccc(C(=O)O)c1	79.4µM*	0.9	0.0%	13.5%	0.2%	-16.8%
CCCCNC(=O)CN1CCN(Cc2ccc3cc(OC)ccc3c2)CC1	16.1%	-33.0*	7.8%	/	3.6%	2.3%
CC1=CN2C(=N)/C(=C/c3ccc([N+](=O)[O-])o3)C(=O)N=C2S1	2.51µM*	31.0	-3.8%	0.5%	-7.1%	-16.5%
Cn1c(N)c(C(=O)COC(=O)c2cc(-c3ccco3)nc3ccccc23)c(=O)n(C)c1=O	12.6µM*	1.3	4.2%	21.6%	7.94µM*	29.8%[57.1 µM]
O=C(/C=C/c1ccccc1)Nc1ccc2c(c1)C(=O)NC2=O	34.4%	-0.6	13.3%	-0.3%	-3.9%	74.1%
Cc1c(Cl)sn(-c2ccc(Cl)cc2)c1=O	5.01µM*	-12.0	0.0%	-4.4%	?	-11.6%
O=C(Cn1c(-c2ccccc2)cc2ccccc21)NCCC(=O)N1CCCC1	/	-12.6	/	/	/	/
Nc1cc(N)cc(N)c1	39.8µM*	/	/	/	/	25.1µM*
CCOc1ccc(CCN2C(=O)CCC2(C)C(=O)NCc2ccc(C)cc2)cc1 (stereo not given)	/	3.9	/	/	/	/
COC(=O)c1c(NC(=O)c2ccccc2)sc(Cc2ccccc2)c1C	11.5%	-5.6	2.0%	-6.1%	-26.9%	13.8%
CC(C)CNC(=O)NC(=O)C(C)Sc1nc(-c2ccco2)nc2ccccc12 (stereo not given)	/	1.5	/	/	/	/
COc1ccc(NC(=O)CSc2oc(-c3ccco3)nc2S(=O)(=O)c2ccc(C)cc2)c(OC)c1	11.4%	6.2	-1.3%	/	-1.9%	2.3%[2.29 µM]
O=C(CSc1ccc(F)cc1)N1CCC(c2nc3ccccc3s2)CC1	18.8%[57.1 µM]	-6.6	1.7%	20µM*	-11.0%	8.9%[57.1 µM]
Brc1cccc(Oc2ccc3nnnn3n2)c1	/	0.3	/	/	/	/
CC1=NOC(=O)/C1=C\c1ccc(-c2cc(Cl)ccc2Cl)o1	15.8µM*	-4.9	8.0%	18.1%	4.9%	9.9%
CCc1nnc(CN2CCC(c3nc4ccccc4s3)CC2)o1	/	-36.1*	/	/	/	/
CC(C)C/C(=N\NC(=O)C1CC1c1ccccc1)c1ccccc1 (stereo not given)	/	-0.1	/	/	/	/
COc1ccc2c([N+](=O)[O-])c(N3CCOCC3)[nH]c2c1	/	2.3	0.7%	/	2.0%	/
CCCCCC(=O)Nc1cc(S(=O)(=O)O)cc2cc(S(=O)(=O)O)cc(O)c12	?	25.4	4.9%	/	1.78µM*	-3.3%
CCCCc1ccc(NC(=O)c2nccnc2N)cc1	/	12.7	/	/	/	/
COc1ccccc1CN1C(=O)c2cccc3cccc(c23)C1=O	-6.0%	-3.0	2.7%	4.2%	7.94µM*	-2.8%
Cc1ccc(S(=O)(=O)/N=C(/NC(=S)Nc2cccc(C)c2)c2ccccc2)cc1	?	-2.6	-0.1%	-0.7%	-18.4%	-2.2%
Nc1ncnc(Sc2ccccc2)c1[N+](=O)[O-]	25.5%	-9.6	-0.8%	1.3%	7.4%	7.1%
SMILES	rTrxR1 inhibitor	LDHA block	IDH1 R132H inh	PKM2 activator	GLS inhibitor	TrxR1 substrate
O=c1cc(-c2ccc(OCc3ccccc3)cc2)oc2cc(OCc3ccccc3)cc(OCc3ccccc3)c12	39.8µM*	2.4	-2.1%	/	?	3.9%
O=C1c2[nH]nc(-c3ccccc3O)c2C(c2ccc(F)cc2)N1CC1CCCO1 (stereo not given)	-6.0%	5.8	0.9%	3.9%	-5.6%	-1.7%
N#Cc1cccc2c1-c1ccccc1/C2=N/NC(N)=S	?	-15.0	-0.5%	/	?	3.6%[57.1 µM]
COc1ccc(C(=O)/C=C/C(=O)N(CC(=O)NC2CCCCC2)Cc2ccccc2OC)c(O)c1	?	-3.3	-13.7%	?	-23.7%	8.0%[57.1 µM]
COc1ccc(C(=O)CCN2CCN(c3ccc(OC)cc3)CC2)cc1	2.82µM*	1.1	3.0%	/	-4.7%	-4.6%[57.1 µM]
Cc1c(Cl)cnc(NC(=O)COC(=O)[C@@H](NC(=O)c2ccco2)C(C)C)c1Cl	11.2µM*	2.2	11.9%	/	-19.5%	8.0%
Cc1cc(C)c2c(c1)C1C=CCC1C(C(=O)O)N2 (stereo not given)	1.41µM*	6.3	/	/	/	0.7%
CC(=O)N1CCc2cc(S(=O)(=O)Nc3cccc(C(F)(F)F)c3)ccc21	-9.6%	-6.2	6.2%	25.1µM*	7.5%	-11.8%
Cc1ccc(NC(=O)CSC2CCCC2)c(Br)c1	/	-1.6	/	/	/	/
Cc1ccc(S(=O)(=O)N(C)C)cc1C(=O)OC(C)C(=O)c1ccccc1 (stereo not given)	/	-4.4	/	/	/	/
O=C(Nc1ccc2oc(-c3ccncc3)nc2c1)c1cccc(Cl)c1	/	-15.8	/	/	/	/

Bioassay records (PubChem)
